Assay outcomes: PubChem, Broad Institute
Shown are actives, neighbours in structure and some others; about 6.7% of the full set was active somewhere.
Pf Dd2 inh = blocks growth of Plasmodium falciparum Dd2 parasites; 2.3% of 94,000 active; P. falciparum Dd2 growth, SYBR Green, 72 h; stronger effect = lower value; activity change, % at 10 µM; in the data active = activity change below about -80%; inconclusive = no clear call, values can overlap the other calls
T cruzi growth-1 = blocks T. cruzi growth in NIH3T3 culture. T. cruzi beta-gal in NIH3T3, GalScreen luminescence, 90 h. inhibition, % at 8.34 µM. 5.9% of 77,000 active. AID 624255;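 active = mean inhibition above about 93%, with at least 55% of replicates each passing it, limit read from the data, passing the limit was not always enough; inconclusive = only one of those two conditions holds; inactive = neither condition holds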
C diff HTS = blocks growth of Clostridium difficile; Clostridium difficile clinical isolate growth, OD600, 24 h; stronger effect = lower value; growth activity, negative = inhibition, % at 16 µg/mL (by protocol); 0.25% of 86,000 active;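 active = mean growth activity at or below -80% and every replicate also at or below -80%; inconclusive = mean at or below -80% but some replicate above -80%; inactive = mean growth activity above -80%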;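 note: 0% = DMSO wells and -100% = levofloxacin 16 µg/mL wells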
T cruzi growth-2 = inhibitors of T. cruzi proliferation | inhibition, % at 8.35 µM | 72% of 5,600 active | shares compounds with T cruzi growth-1 | T. cruzi beta-gal in NIH3T3, GalScreen luminescence, 90 h;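 active = mean replicate inhibition above about 95% and at least 55% of replicates individually reaching it, limit read from the data; inconclusive = only one of the two criteria is met; inactive = neither criterion is met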
T cruzi growth-3 = Trypanosoma cruzi proliferation inhibition. 21% of 5,600 active. inhibition, % at 2.09 µM. shares compounds with T cruzi growth-1. T. cruzi beta-gal in NIH3T3, GalScreen luminescence, 90 h;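 active = mean inhibition above about 95%, with at least 55% of replicates also reaching it, limit read from the data; inconclusive = meets just one of the two conditions; inactive = meets neither condition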;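 note: plate controls were neutral control median for no effect and positive control median for full effect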
NIH3T3 tox = NIH/3T3 (mouse) viability loss. shares compounds with T cruzi growth-1. NIH/3T3 viability, CellTiter-Glo ATP luminescence, 90 h. cytotoxicity (signal decrease), % at 8.35 µM. 14% of 5,600 active. AID 651742;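 active = mean signal decrease across replicates above about 35% based on untreated-well scatter, with enough replicates individually passing, limit read from the data; inconclusive = no rule stated though some were filed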;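 note: 0% = median of neutral control wells and 100% = median of positive control wells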
3T3 cytotox 2 = kills mouse NIH/3T3 fibroblasts. shares compounds with T cruzi growth-1. NIH/3T3 viability, CellTiter-Glo ATP luminescence, 90 h. inhibition, % at 24.9 µM. 56% of 5,600 active. AID 651744;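 active = mean loss of cell viability signal at or above a set limit, and enough replicates individually reaching it; inconclusive = meets only the mean limit or only the replicate share; inactive = meets neither condition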;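 note: 0% = median of neutral control wells and 100% = median of positive control wells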
Numbers without * were called inactive; ? = inconclusive; / = not tested or not shown.

SMILES | Pf Dd2 inh | T cruzi growth-1 | C diff HTS | T cruzi growth-2 | T cruzi growth-3 | NIH3T3 tox | 3T3 cytotox 2
C[C@@H]1CN([C@@H](C)CO)C(=O)c2cc(NC(=O)Nc3cccc4ccccc34)ccc2O[C@@H]1CN(C)Cc1ccccc1 | 5 | 66 | 4 | / | / | / | /
CCCNC(=O)Nc1ccc2c(c1)C(=O)N(C)[C@H]1CC[C@H](CC(=O)Nc3ccccc3C)O[C@@H]1CO2 | 13 | -10 | -1 | / | / | / | /
C[C@@H]1CCCCO[C@H](CN(C)C(=O)Nc2cccc3ccccc23)[C@H](C)CN([C@@H](C)CO)C(=O)c2cc(NC(=O)Nc3ccccc3)ccc2O1 | -50 | 96 | 4 | / | / | / | /
O=C(C[C@@H]1C[C@@H]2c3cc(NC(=O)C4CCC4)ccc3O[C@@H]2[C@@H](CO)O1)NCc1ccc2c(c1)OCO2 | 3 | 7 | 0 | / | / | / | /
C[C@H](CO)N1C[C@H](C)[C@@H](CN(C)C(=O)Cc2ccncc2)Oc2cc(C#CC3CCCCC3)ccc2S1(=O)=O | -39 | 86 | / | / | / | / | /
C[C@H](CO)N1C[C@H](C)[C@@H](CN(C)C(=O)C2CCCCC2)OCCCC[C@H](C)Oc2ccc(NC(=O)CCC(F)(F)F)cc2C1=O | 4 | -8 | -7 | / | / | / | /
COc1ccc(NC(=O)Nc2ccc3c(c2)C(=O)N([C@H](C)CO)C[C@H](C)[C@H](CN(C)Cc2ccc(Cl)c(Cl)c2)OCCCC[C@@H](C)O3)cc1 | -44 | 121* | -1 | 104* | 107* | 6 | -1
C/C=C/c1cnc2c(c1)C(=O)N([C@H](C)CO)C[C@@H](C)[C@@H](CN(C)Cc1ccc(F)cc1)O2 | -22 | 119* | 6 | ? | -21 | -5 | ?
O=C(CC(F)(F)F)N1C[C@@H]2[C@H](c3ccccc31)[C@@H](CO)N2C(=O)C1CC1 | -41 | 32 | 4 | / | / | / | /
COc1ccc(CN(C)C[C@H]2OCCCC[C@H](C)Oc3ccc(NS(=O)(=O)c4ccc(Cl)cc4)cc3C(=O)N([C@H](C)CO)C[C@@H]2C)cc1 | -38 | 89 | -1 | / | / | / | /
C[C@H](CO)N1C[C@H](C)[C@H](CN(C)C(=O)Nc2ccc3c(c2)OCO3)OCCCC[C@H](C)Oc2ccc(NC(=O)C3CCCCC3)cc2C1=O | -47 | 97* | -3 | 109* | 46 | -10 | -19
CN(C)C(=O)[C@@H]1[C@@H](CO)[C@@H]2Cn3c(ccc(-c4ccccc4)c3=O)[C@@H]2N1Cc1ccccc1 | -1 | 56 | 1 | / | / | / | /
C[C@@H]1CN([C@H](C)CO)C(=O)c2ccccc2-c2ccccc2CO[C@@H]1CN(C)C(=O)Nc1cccc(Cl)c1Cl | -69 | / | -3 | / | / | / | /
CCCC#Cc1ccc([C@@H]2[C@@H](CO)N(C(=O)C3CCOCC3)[C@H]2C#N)cc1 | -22 | 74 | 2 | / | / | / | /
CNC[C@H]1Oc2ccc(NS(=O)(=O)c3ccc(F)cc3)cc2C(=O)N([C@@H](C)CO)C[C@H]1C | 27 | -37 | 1 | / | / | / | /
CN(C)C(=O)[C@@H]1[C@@H](CO)[C@@H]2Cn3c(ccc(-c4ccccc4F)c3=O)[C@H]1N2C(=O)c1ccccc1 | / | 58 | -3 | / | / | / | /
CO[C@@H]1CN(C)C(=O)c2cc(NC(=O)C3CC3)ccc2OC[C@H](C)N(C(=O)Cc2ccccn2)C[C@@H]1C | 4 | 23 | -4 | / | / | / | /
C[C@@H]1CN([C@@H](C)CO)C(=O)c2cc(NS(C)(=O)=O)ccc2O[C@@H](C)CCCCO[C@H]1CN(C)S(=O)(=O)c1ccc(F)cc1 | -55 | 35 | -3 | / | / | / | /
CC(C)CC#Cc1ccc2c(c1)O[C@@H](CN(C)Cc1ccccn1)[C@H](C)CN([C@@H](C)CO)S2(=O)=O | -62 | 131* | 0 | 109* | 91 | 14 | 103*
Cc1ccc(S(=O)(=O)N(C)C[C@@H]2Oc3ccc(NC(=O)CCCCCC(=O)Nc4ccccc4N)cc3CC(=O)N([C@@H](C)CO)C[C@H]2C)cc1 | -68 | 16 | -6 | / | / | / | /
Cc1cccc(S(=O)(=O)N2C[C@@H](O)COC[C@H]3O[C@@H](CC(=O)Nc4ccc(-c5ccccc5)cc4)CC[C@@H]32)c1 | -48 | 113* | 9 | 100* | 95 | 7 | 78*
CCC(=O)N1C[C@@H](C)[C@@H](OC)CN(C)C(=O)c2cc(NC(=O)c3ccccc3)ccc2OC[C@@H]1C | -37 | -17 | / | / | / | / | /
C[C@H]1CN([C@@H](C)CO)C(=O)c2cccc(NC(=O)Nc3ccc4c(c3)OCO4)c2O[C@H]1CN(C)S(=O)(=O)c1ccc(F)cc1 | -13 | -49 | 17 | / | / | / | /
O=C(C1CC1)N1CCCCN2[C@H](CO)[C@@H](c3ccc(C#CC4(O)CCCC4)cc3)[C@H]2C1 | 32 | -20 | -9 | / | / | / | /
COc1ccc(NC(=O)N2CCCCN3[C@H](C2)[C@H](c2ccc(C#CCC(C)C)cc2)[C@@H]3CO)cc1 | -43 | 118* | 3 | 92 | 61 | 14 | 100*
SMILES | Pf Dd2 inh | T cruzi growth-1 | C diff HTS | T cruzi growth-2 | T cruzi growth-3 | NIH3T3 tox | 3T3 cytotox 2
CN(C)C(=O)c1ccc(-c2ccc([C@H]3[C@@H](CO)N4CCCCN(C(=O)C5CCC5)C[C@@H]34)cc2)cc1 | 26 | 106* | 1 | 102* | 89 | 9 | 27
C[C@@H]1CN([C@H](C)CO)S(=O)(=O)c2ccc(/C=C/c3ccccc3)cc2O[C@@H]1CN(C)Cc1cncnc1 | -1 | 90 | -14 | / | / | / | /
CO[C@@H]1CN(C)C(=O)c2cc(NC(=O)C3CC3)ccc2OC[C@H](C)N(Cc2cccc(F)c2)C[C@H]1C | -74 | 99* | / | ? | 38 | -2 | 0
C[C@H](CO)N1C[C@H](C)[C@@H](CN(C)C(=O)Nc2cc(F)ccc2F)Oc2cc(/C=C/c3ccccc3)ccc2S1(=O)=O | -66 | / | 6 | / | / | / | /
CC(C)C#Cc1ccc([C@@H]2[C@@H](C#N)N(C(=O)C3CCC3)[C@H]2CO)cc1 | -6 | ? | -15 | 101* | 77 | 20 | 33*
OC[C@@H]1[C@@H](c2ccc(/C=C/c3ccccc3)cc2)[C@@H]2CN(Cc3cccnc3)CCCCN12 | -58 | ? | 5 | 104* | 80 | 46* | 103*
O=C(NCc1ccc2c(c1)OCO2)[C@@H]1[C@@H](CO)[C@@H]2Cn3c(cccc3=O)[C@H]1N2Cc1cccnc1 | / | -6 | / | / | / | / | /
COc1ccc(S(=O)(=O)Nc2ccc3c(c2)C(=O)N([C@H](C)CO)C[C@@H](C)[C@H](CN(C)S(=O)(=O)c2ccc(F)cc2)OCCCC[C@H](C)O3)cc1 | -49 | 71 | 1 | / | / | / | /
C[C@H](CO)N1C[C@H](C)[C@@H](CN(C)Cc2ccncc2)Oc2ncc(C#Cc3ccccn3)cc2C1=O | -3 | ? | 0 | 108* | 47 | -14 | 7
O=C(C[C@H]1C[C@H]2c3cc(NC(=O)Nc4ccc(C(F)(F)F)cc4)ccc3O[C@H]2[C@@H](CO)O1)NCc1ccc2c(c1)OCO2 | -11 | 55 | 4 | / | / | / | /
CN1C(=O)c2cc(NC(=O)c3ccc(F)c(F)c3)ccc2OC[C@H]2O[C@@H](CC(=O)N[C@@H]3CCN(Cc4ccccc4)C3)CC[C@@H]21 | / | 98* | 30 | 61 | 74 | -2 | 7
C[C@H]1CN([C@@H](C)CO)C(=O)c2cc(C#Cc3ccccn3)cnc2O[C@H]1CN(C)Cc1ccccc1 | -7 | 55 | -4 | / | / | / | /
